High-throughput results (PubChem BioAssay)
WT yeast gro inh: growth inhibition of WT yeast, mitochondrial fusion screen. mitochondrial fusion phenotypic screen, WT strain. inhibition, % at 10 µM. hit rate 2.1% among 190,000. AID 1362; in the data active means inhibition above about 58%; tested in S. cerevisiae
CHOP inh: blocks CHOP induction under ER stress | CHO-K1 CHOP-promoter luciferase, tunicamycin-induced, 15-18 h | inhibition, % at 10 µM | hit rate 3.8% among 220,000 | AID 2732;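 active means compounds that reduced the stress-induced luciferase reporter signal by more than about 70% of percent inhibition, limit read from the data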;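 further: 0% = tunicamycin plus vehicle and 100% = wells without tunicamycin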
L major viab: Leishmania major promastigote growth inhibition; inhibition, % at 10 µM; AID 1063; Leishmania major promastigotes, resazurin fluorescence viability; hit rate 9% among 200,000; in the data active means inhibition above about 50%;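 further: promastigotes grown with compound for 44 hours at 28 °C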
Arbovirus anti: blocks arbovirus infection. arbovirus infection cell-based antiviral screen. inhibition, % at 10 µM. hit rate 0.37% among 200,000. AID 1251; in the data active means inhibition above about 30%
Lmaj promast 1uM: inhibitors of Leishmania major promastigote growth, repeat at 1 uM; shares compounds with L major viab; L. major promastigote growth, resazurin fluorescence, 48 h; inhibition, % at 1 µM; hit rate 13% among 1,100; AID 1258;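 active means inhibition above about 50% in both repeat tests, limit read from the data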
Starred values were filed as active, the others as inactive; x = not tested or not shown; ! = not confirmed by another sample. A selection: hits, their analogues and other compounds. The true share with any hit is near 12%.

SMILES	WT yeast gro inh	CHOP inh	L major viab	Arbovirus anti	others
Cc1cc(C)c(OCCCCN2CCC(C)CC2)c(Br)c1	39.4	1.3	97.9*	4.2
Cc1ccc(CNC(=O)c2cn(C3CCCCC3)c(=O)c3c2c2ccccc2n3C)o1	-0.7	-103.9	53.2*	3.1	Lmaj promast 1uM=-20.4
Cc1nnc(Nc2ccccn2)c2ccccc12	22.6	2.8	70.1*	-2.4	Lmaj promast 1uM=89.7*
O=C(CN1CCN(c2ccccc2F)CC1)NC(=O)NCc1ccccc1	-2.4	-0.6	-4.5	11.3
O=C(O)CC1CCC(=C(Cl)Cl)C1 (centres undefined)	-9.7	79.0*	95.4*	0.9	Lmaj promast 1uM=-8.3
Clc1ccccc1C(c1ccccc1)(c1ccccc1)n1ccnc1	86.4	88.2*!	100.3*	-30.1	Lmaj promast 1uM=87.6*
CC(NC(=O)CSc1nnc(COc2ccccc2)o1)c1ccccc1 (centres undefined)	7.9	2.9	-0.3	-6.0
COCCNC(=S)NC12CC3CC(CC(C3)C1)C2	32.0	3.7	52.9*	6.0	Lmaj promast 1uM=0.0
O=C(NCCc1ccccn1)c1cccc(S(=O)(=O)N2CCc3ccccc32)c1	-10.2	21.6	2.8	5.0
CCOc1ccsc1C(=O)OC	x	6.4	x	x
O=c1cc(-c2cccc3ccccc23)[nH][nH]1	1.0	12.1	80.0*	2.4	Lmaj promast 1uM=-10.5
CCN(CC)CCCNc1oc(-c2cccc(Cl)c2)nc1C#N	-11.5	3.7	100.6*	-12.9
CC(=O)c1cccc(NC(=O)C(C)N2CCc3ccccc3C2)c1 (centres undefined)	x	38.7	x	x
O=C1c2ccccc2C(=O)C12Cc1ccccc1N1CCN(c3ccccc3)CC12 (centres undefined)	14.2	46.7	65.1*	7.4	Lmaj promast 1uM=67.1*
CCN(CC)CCOC(c1ccccc1)c1ccc(C)cc1 (centres undefined)	9.0	40.3	96.5*	-14.8	Lmaj promast 1uM=73.8*
S=C1NCN(C2CCCCC2)CN1c1ccccc1	x	25.1	x	x
Cc1cccc(C(=O)NN(C)c2nc(-c3ccccc3)nnc2C(F)(F)F)c1	4.2	29.7	-5.9	5.3
Cc1ccc(CNC(=O)CSc2c3c(nc4ccc(Cl)cc24)CCCC3)o1	-1.3	69.3	15.1	8.2
Cc1ccc(NC(=O)c2ccc(N3CCOCC3)c([N+](=O)[O-])c2)cc1S(=O)(=O)N1CCOCC1	-1.2	22.5	7.8	13.2
O=C(Nc1ccc(Cl)cc1)Nc1ccc(N2CCOCC2)cc1	4.3	24.0	-5.5	-3.0
O=C(N/N=C\c1ccc(CN(Cc2ccc(Cl)cc2)S(=O)(=O)c2ccccc2)o1)C(=O)Nc1ccc(F)cc1	5.5	60.8	80.9*	-11.2	Lmaj promast 1uM=42.7
Fc1ccc(-c2cc(-c3nnc4n3CCCCC4)c3ccccc3n2)cc1	-7.8	0.6	52.4*	19.1	Lmaj promast 1uM=-12.4
N#Cc1c(N)nc2c(c1-c1cccc(O)c1)CCCCCC2	3.4	47.5	21.3	-12.1
N#CC1=C(N)OC2=C(C(=O)CCC2)C12C(=O)N1CCCc3cccc2c31 (centres undefined)	-8.6	5.3	59.6*	10.1	Lmaj promast 1uM=-14.0
CCC(C)n1c(SCC(=O)NC(=O)c2cccn2C)nc2ccccc2c1=O (centres undefined)	25.0	34.6	15.6	-6.9
SMILES	WT yeast gro inh	CHOP inh	L major viab	Arbovirus anti	others
CCN(CC)S(=O)(=O)c1ccc2c(c1)nc(CCC(=O)OCC(=O)Nc1cc(OC)cc(OC)c1)n2C	3.7	9.7	63.7*	-4.0
COc1ccc(C(=O)N/N=C/c2ccc(OC)c(CN3CCc4cc(OC)c(OC)cc4C3C)c2)cc1 (centres undefined)	-8.3	5.2	3.6	-7.0
NC(=O)c1nsc(C(=O)N(c2cccc(F)c2)C(C(=O)NCC2CCCO2)c2cccs2)c1N (centres undefined)	5.3	7.6	29.0	2.6
COc1ccccc1NC(=O)Cn1nc(-c2ccc(Cl)cc2)c2ccccc2c1=O	-12.6	21.0	67.8*	10.2	Lmaj promast 1uM=10.2
O=C(COC(=O)[C@H](Cc1ccccc1)N1C(=O)c2ccccc2C1=O)Nc1ccc2c(c1)OCO2	30.7	39.3	99.1*	6.0	Lmaj promast 1uM=-10.6
COc1cc(CCC(O)CC(=O)CCc2ccccc2)ccc1O (centres undefined)	-3.8	0.7	11.9	-2.9
CC(C)=CCCC(C)CN(C)CCc1ccccn1 (centres undefined)	-10.4	-3.3	82.9*	0.5	Lmaj promast 1uM=-6.4
COc1ccc(CNCCC(c2ccc(OC(C)C)cc2)C(C)C)cc1OC (centres undefined)	17.8	51.5	98.2*	-45.8	Lmaj promast 1uM=10.4
O=C(/C(=C/c1cccnc1)n1ccnc1)c1ccc(Cl)cc1Cl	x	-37.0	x	x
O=C(c1cccc(S(=O)(=O)N2CCCC2)c1)N1CCN(c2ccccc2)CC1	17.4	24.8	13.5	-19.7
COc1ccc(C(=O)NCc2ccc3c(c2)CCO3)cc1	x	9.1	x	x
O=S(=O)(c1ccc2c(c1)OCCO2)N1CCN(c2ncnc3sccc23)CC1	-3.6	63.4	60.2*	11.2
CC(CCc1ccccc1)NCc1ccncc1 (centres undefined)	2.3	-1.3	88.5*	10.5	Lmaj promast 1uM=17.0
Cc1nccc(-c2ccc(-n3cnc4ccccc43)cc2)n1	6.8	20.3	62.4*	1.5	Lmaj promast 1uM=-9.9
Nc1nc(CCOc2ccc(F)cc2)cs1	0.0	-25.3	-1.9	0.3
COC(=O)c1cccc(Cn2c(Cl)c(/C=N/Nc3ccccc3C)sc2=O)c1	-5.3	9.0	57.9*	-18.6	Lmaj promast 1uM=63.6*
Cc1cc(C(c2nnnn2Cc2ccccc2)N2CCOCC2)c(C)n1-c1ccc2c(c1)OCO2 (centres undefined)	-59.7	43.5	60.7*	-10.5	Lmaj promast 1uM=-5.9
Cc1nc2ccccc2cc1C(=O)N/N=C/c1ccco1	-10.1	18.1	70.0*	0.1	Lmaj promast 1uM=-3.6
CCN(CC)C(=O)C1CCCN(c2ccc([N+](=O)[O-])cc2/C=N/NC(=O)c2ccccc2)C1 (centres undefined)	11.6	12.7	11.5	10.0
CCOc1nc(Nc2ccc(OC)cc2)nc(OCC)n1	18.9	19.9	36.2	-2.8
COc1ccc(NC(=O)CN2CCN(C3c4ccccc4-c4ccccc43)CC2)cc1	4.6	32.7	23.6	-15.5
ClC(Br)=C(n1cnc2ccccc21)n1cnc2ccccc21	13.9	14.9	99.7*	-10.8	Lmaj promast 1uM=-19.5
Cc1nn(C(C)(C)C)c(OC(=O)C2CCCC2)c1S(=O)(=O)c1ccccc1	-6.6	29.8	61.6*	-0.5	Lmaj promast 1uM=-0.2
COC(=O)[C@@]1(Cc2ccc(F)cc2)[C@H]2c3cc(C(=O)N(C)C)n(Cc4nc5ccccc5[nH]4)c3C[C@H]2CN1C(=O)c1ccccc1	7.2	53.4	32.0	-28.7
Clc1ccc(-c2nnc(Sc3nc4ccccc4o3)c3ccccc23)cc1	-20.1	-62.5	89.7*	-30.0	Lmaj promast 1uM=7.0
SMILES	WT yeast gro inh	CHOP inh	L major viab	Arbovirus anti	others
COc1cc(CSc2nnnn2-c2ccc(C)cc2)cc(OC)c1OC	-10.0	x	-1.4	12.8
Cc1cccc2sc(NC(=O)CN(C)S(=O)(=O)c3cccs3)nc12	23.9	11.4	10.2	-2.4
CC(C)(C)C1CCc2c(sc3nc(SCC(=O)O)nc(N)c23)C1 (centres undefined)	x	65.2	x	x
O=C1/C(=C/c2ccncc2)SC(=S)N1C1CCCCC1	8.2	16.6	10.7	17.2
OCCN1CCN(C(=S)c2ccc(Br)cc2)CC1	x	13.8	68.1*	-3.3	Lmaj promast 1uM=-1.6
CC(=O)N1CCN(Cc2nc3cc(NC(=O)c4ccc(F)cc4)ccc3n2C)CC1	0.3	-13.9	9.8	0.2
CC(C)(C)C1CCC2(CC1)Nc1cccc3cccc(c13)N2	18.4	37.8	100.1*	-14.4	Lmaj promast 1uM=63.7*
O=C(Nc1ccc(S(=O)(=O)N2CCOCC2)cc1)c1cc(-c2ccccc2O)n[nH]1	x	23.9	x	x
Cc1cccc(NC(=O)CCSc2nncn2C)c1	-2.8	-4.2	-7.7	2.8
Cc1ccc(NC(=S)NCCN(C2CCCCC2)C2CCCC2)cc1	17.4	-9.1	33.9	16.1
Cc1ccc(OCc2ccc(C(=O)Nc3ccc(S(N)(=O)=O)cc3)o2)cc1	3.8	-0.2	0.0	12.8
